Assay results taken from PubChem BioAssay AID504329 (Southern Research Specialized Biocontainment Screening …, 2011).
Screen size: about 340,000 compounds; about 1,000 (0.29%) were called active. Not all results are given here. Entries with a potency or affinity are not part of this list. Unmarked numbers belong to inactive results. No stated cut-off is given here; in the data, inconclusive means inhibition above about 27% without an active follow-up result; inactive means below that.

experiment: NS1A inhibition, H1N1 influenza, cell based functional assay (AID 504329); conditions: percent inhibition, at 12.5 µM, hits give high values

Structure (SMILES) | inhibition [%]
CSc1cccc(NC(=O)CN(C)S(=O)(=O)c2ccc(C)cc2)c1 | -2.41
CCOc1ccc(NS(=O)(=O)c2ccc(C(=O)NCC(C)(C)N3CCOCC3)cc2)cc1 | -14.4
Cc1ccc(NC(=S)NCc2ccccn2)cc1 | -14.7
O=C(CCCC(=O)N/N=C\c1ccccn1)N/N=C\c1ccccn1 | -2.81
O=C(Cc1ccccc1)N/N=C/c1ccccn1 | -2.81
S=C(NCc1ccccc1)NCc1ccccn1 | 1.05
Cc1ccc2c(c1)oc(=O)n2CC(=O)c1ccccc1 | -20.6
CCOC(=O)CC1CCCCN1C(=O)c1ccc2nc(CCOC)oc2c1 (configuration not stated) | 1.79
CCN1CCN(Cc2nc3cc(NC(=O)COc4ccc([N+](=O)[O-])cc4)ccc3n2C)CC1 | 0.32
CC(=O)c1ccc(N(CC(=O)NCC2CCCO2)C(=O)CCC(=O)Nc2cc(C)on2)cc1 (configuration not stated) | -8.06
Cc1cccn2c(=O)c(C(=O)NC3CCCCC3)c(O)nc12 | 5.08
CCOC(=O)C1CCCN(C(=O)/C=C/c2ccc(Cl)cc2)C1 (configuration not stated) | -12.8
O=C(O)C1C2C=CC(C2)C1C(=O)Nc1ccc(Cl)c(Cl)c1 (configuration not stated) | 1.34
NC(=S)N/N=C/c1cccc(/C=N/NC(N)=S)c1 | -0.05
NC(=S)N/N=C/c1ccccc1 | -0.87
Oc1ccccc1C=NNC(=S)NN=Cc1ccccc1O | 16.5
COC(=O)c1cccc(/C=N/NC(N)=S)c1O | -14.3
Cc1ccc(NC(=O)c2cc(S(=O)(=O)N3CCCC3)cn2C)cc1 | 2.93
COc1cccc(S(=O)(=O)Nc2ccc(C(=O)N3CCN(C(=O)c4ccco4)CC3)cc2)c1 | 5.1
COC(=O)C=CC(=NNc1ccccc1)c1ccccc1 | 3.06
Cc1nn(Cc2ccc(Cl)cc2)c(C)c1NC(=O)CCCn1nc(C)c([N+](=O)[O-])c1C | 10.9

Structure (SMILES) | inhibition [%]
Oc1c(Br)cc(Br)c2cccnc12 | -9.24
Oc1c(CN2CCN(c3ccccc3)CC2)cc(Br)c2cccnc12 | 14.4
O=C(c1ccc(Cl)cc1)C1CCCN(Cc2cccc3cccnc23)C1 (configuration not stated) | -0.71
O=C(O)c1ccc2cccnc2c1O | -0.15
CC(C(=O)NC1CCCCCC1)N(c1ccccc1)S(C)(=O)=O (configuration not stated) | 7.2
CC1(C)Cc2cccc(Oc3ccc(S(=O)(=O)N4CCCC4)cn3)c2O1 | 6.74
CC(C)(CNC(=O)C1CCCN1C(=O)c1cccs1)N1CCOCC1 (configuration not stated) | -1
O=C(c1cc(-c2ccc(Cl)cc2)n[nH]1)N1CCc2ccccc2C1 | -1.28
COc1ccccc1C(=O)NC(=O)COC(=O)c1cnc(C)cn1 | 1.58
CCc1cccc(CC)c1NC(=S)NCCc1ccc(O)c(O)c1 | 9.59
CCN1/C(=C/c2ccc3cc(C)ccc3[n+]2CC)Sc2cc(C)c(C)cc21 | 28.7
CCN1/C(=C/c2ccc3cc(C)ccc3[n+]2CC)Sc2ccccc21 | 21
CCN1C(=C(C#N)C#N)C=Cc2ccccc21 | -6.42
CCN1/C(=C\c2ccc3cc(C)ccc3[n+]2CC)Sc2cc(C)c(C)cc21 | 25.6
CCN1/C(=C/c2ccc3cc(C)ccc3[n+]2CC)Sc2ccc3sccc3c21 | -14
CCN1/C(=C/c2ccc3ccccc3[n+]2CCCS(=O)(=O)[O-])C=Cc2cc(C)ccc21 | 19.6
CC(=O)N(C)C(c1ccc(N(C)C)cc1)c1nnnn1-c1c(C)cccc1C (configuration not stated) | 3.51
CCCC(=O)Nc1nnc(S(=O)(=O)N(CC(C)C)c2ccccc2)s1 | -2.29
CCN(CC)C(=O)[C@H]1C[C@H](CC(=O)NCCc2ccccn2)C(=O)N2CCc3c([nH]c4ccc(Cl)cc34)[C@]12C | 15.9
O=C(CCC1CCCN(c2ncccn2)C1)NCc1ccccc1F (configuration not stated) | -9.11
O=C1OCc2cc(NC(=O)C34CC5CC(CC(C5)C3)C4)ccc21 | 1.32

Structure (SMILES) | inhibition [%]
Nc1ccc2c(c1)C(=O)c1ccc(Cl)cc1-2 | -15.2
O=C(O)c1cccc2c1-c1ccc(Cl)cc1C2=O | -19.9
C[C@@H]1Cc2c(O)c(O)cc(O)c2C(=O)O1 | 3.88
CC1CC(=O)c2c(cc3c(-c4c(O)cc(O)c5c(O)c6c(cc45)OC(C)CC6=O)c(O)cc(O)c3c2O)O1 (configuration not stated) | 24.8
O=C(CSc1nnc(-c2ccco2)n1CC1CCCO1)NC1CCCC1 (configuration not stated) | 20.3
CCOc1ccc(N=Nc2ccc(O)c3ncccc23)cc1 | 4
CCOc1ccc2[nH]c3ncccc3c(=O)c2c1 | 3.05
O=C(Nc1ccc([N+](=O)[O-])cc1Cl)c1cc(Cl)ccc1O | 8.63
O=C(Nc1cccc(O)c1)c1ccc([N+](=O)[O-])cc1Cl | -2.66
Cc1cccc(NS(=O)(=O)c2csc(C(N)=O)c2)c1 | 14.1
Cc1cccc(OCCCC(=O)NNC(=O)c2ccc(F)cc2)c1 | -5.91
COc1ccc(N=Nc2ccc(N)nc2N)cc1 | 20.4
COc1cc(N=Nc2ccc(C(=O)N(C)C)cc2)c(C)cc1N | 11.5
Cn1c(Cn2c(=O)sc3ccccc32)nnc1SCC(=O)NCCc1ccccc1 | 1.01
CN(C)c1ccc(N=Nc2ccccc2C(=O)OCC(=O)N2CCCC2)cc1 | 22.2
CN(C)c1ccc(N=Nc2ccccc2C(=O)OCC(=O)N2CCCCCC2)cc1 | 28.4
CN(C)c1ccc(N=Nc2ccccc2C(=O)OCC(=O)Nc2ccccc2C(F)(F)F)cc1 | 28.2
CC(=O)c1ccc(NC(=O)COC(=O)c2ccccc2N=Nc2ccc(N(C)C)cc2)cc1 | 17.2
CN(C)c1ccc(N=Nc2ccccc2C(=O)OCC(=O)NCC2CCCCC2)cc1 | 8.64
CN(C)c1ccc(N=Nc2ccccc2C(=O)OCC(=O)N(C)C2CCCCC2)cc1 | 10.8
